# Pf growth 48h: inhibits P. falciparum growth in the first generation, 48 h; Potency, µM (series often up to 28.7 µM), hits mostly inhibitors; actives 5.9% (n = 310,000); AID 504832; P. falciparum luciferase growth in erythrocytes, 48 h
#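 First compound was added to culture medium, then infected red cells at 0.1% parasitemia and 2% hematocrit (final). After incubation at 37 C under 5% CO2, luciferase detection reagent was dispensed and light output recorded.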
# Shiga toxin inh: Shiga toxin inhibition. AID 2315. actives 9.2% (n = 290,000). inhibition, % at 38.7 µM. Vero cells, Shiga toxin protein synthesis inhibition reporter; in the data active = inhibition mostly above about 28%, no sharp cut-off; inactive = mostly below about 43%
# CHX counter: counter-screen for Shiga toxin inhibitors: cycloheximide protein synthesis inhibition | cell reporter, cycloheximide protein synthesis inhibition counterscreen | max response, % | actives 12% (n = 300,000) | AID 2314; in the data active = max response mostly above about 13%, no sharp cut-off; inactive = mostly below about 14%; note: read at 38.3 µM for the half of the compounds with a filed dose
# Pf growth 96h: P. falciparum growth inhibition at 96 hours; P. falciparum luciferase reporter growth, 96 h; Potency, µM (doses to about 28.7 µM), hits mostly inhibitors; actives 6.9% (n = 320,000); AID 504834
#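 Luminescence readout: decreased luciferase signal marks inhibited growth of reporter-expressing P. falciparum in infected red cells (2% hematocrit, 0.05% parasitemia final), exposed to compound two generations (96 h, 37 C, 5% CO2).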
# AMA1-RON2 inh: inhibitors of Plasmodium falciparum AMA1-RON2 interaction | AlphaScreen AMA1-biotinylated RON2 peptide binding | AID 720542 | actives 0.2% (n = 360,000) | Potency, µM (titrated, usually from 58.2 µM), actives largely listed as inhibitors; note: nearly all actives have a fitted effect of over 45% in size
#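 AMA1 (3D7) with his tag at 25 nM final met compounds first, then biotinylated RON2 peptide at 25 nM; detection used donor plus acceptor beads, 10 µg/mL apiece, read by AlphaScreen after 30 min at room temperature.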
# HCV inh: inhibitors of hepatitis C virus infection | actives 3.4% (n = 340,000) | Huh7.5.1 HCVcc-Cre infection, luciferase reporter, 44 h | Potency, µM (highest dose often 41.8 µM), usual class: inhibitors
#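 Seed cells (1,000/well) for 4 h; treat with compound and infect with HCVcc-Cre, moi about 0.5. Incubate 44 h, then detect luciferase activity.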
# A number is an active result; n = inactive; u = inconclusive; x = no result shown; ! = a repeat was not active; [ ] = dose if it differs, or a comment. A selection: hits, their analogues and other compounds. The true share with any hit is near 21%. Unless noted, calls come from the whole dose curve; as a rule, active = well fitted curve in the direction sought with a large enough effect; inconclusive = small, poorly fitted or top-dose-only effect, or another doubt; inactive = no such curve, though single readings can be large; an effect the other way counts as inactive or inconclusive.
SMILES,Pf growth 48h,Shiga toxin inh,CHX counter,Pf growth 96h,AMA1-RON2 inh,HCV inh
CCSc1nc(N)c(C#N)c(-c2ccccc2Cl)c1C#N,x,n,n,x,n,n
COc1ccc(-c2noc(N3CCC(C(=O)N4CCN(c5ccccn5)CC4)CC3)n2)cc1,u,n,n,u,n,4.5µM
Cc1ccc2[nH]c3c(N4CCN(Cc5ccc6c(c5)OCO6)CC4)ncnc3c2c1,u,n,n,x,x,x
CC(C)NC(=O)C1COc2ccccc2O1 (stereo unspecified),n,n,n,n,n,n
Cc1noc(C)c1S(=O)(=O)N(C)C[C@H]1Oc2c(NS(=O)(=O)c3cn(C)cn3)cccc2C(=O)N([C@H](C)CO)C[C@@H]1C,x,x,x,x,n,u
O=C(Cc1ccccc1)Nc1ccc2oc(-c3cccnc3)nc2c1,n,33.8,n,x,n,u
O=C(O)CCC(=O)N1N=C(c2ccc(Br)cc2)CC1c1cccc(Br)c1 (stereo unspecified),6.6µM,n,n,n,n,n
O=C(c1cc(COc2cccc(C(F)(F)F)c2)on1)N1CCC(Oc2cccnc2)CC1,n,n,n,n,n,11µM
Cc1ccc(SCCN2CCC(O)CCC2=O)cc1 (stereo unspecified),n,n,n,n,n,n
Cc1nn(-c2ccccc2)c(Cl)c1/C=N/Nc1nc2ccccc2n1C,n,79,54,u,n,n
CCn1cc([N+](=O)[O-])c(C(=O)N2N=C(c3ccc4ccccc4c3)CC2c2cc(Br)ccc2O)n1 (stereo unspecified),3.3µM,n,n,u,n,u
NCC1C2CCC(O2)C1CO (stereo unspecified),x,x,x,x,n,x
CC(=O)Nc1ccc(S(=O)(=O)NCC(=O)OCC(=O)NCCc2ccccc2)cc1,x,x,x,x,n,x
COc1ccc(C(C)(O)c2nc(-c3ccccc3OC)cs2)cc1 (stereo unspecified),x,x,x,x,n,x
CC(=O)Nc1ccc(-n2c(C)ccc2-c2ccccc2)cc1,n[0.00184 µM],n,n,u,n,n
NC(=O)C1CCCN(C(=O)c2cccc(NC(=O)c3cccs3)c2)C1 (stereo unspecified),n,x,x,n,n,n
CCc1nc2c(OCC3COc4ccccc4O3)cccn2c1N(C)C(=O)c1cccs1 (stereo unspecified),x,x,x,x,n,x
O=S(=O)(c1ccc2c(c1)OCCO2)N1CCN(S(=O)(=O)c2ccc(F)cc2F)CC1,x,n,n,x,x,x
COc1ccc(S(=O)(=O)N2CCOCC2)cc1NC(=O)CC(C)c1ccccc1 (stereo unspecified),x,x,x,x,n,n
CC(C)C(=O)NC(c1cccc([N+](=O)[O-])c1)c1c(O)ccc2ccccc12 (stereo unspecified),4.65µM,n,n,n,n,n
COc1cc(NC(=O)CCc2c(C)noc2C)c(C(=O)O)cc1OC,x,x,x,x,n,x
Cc1ccc2cc(CN(CCN(C)C)C(=S)Nc3ccccc3)c(=O)[nH]c2c1C,n,n,n,n,n,10µM
NS(=O)(=O)c1ccc(CNC(=S)NCc2ccc(Cl)cc2)cc1,n,n,n,n,n[11.6 µM],n
COc1cc(NC(=O)CCc2c(C)noc2C)c(Cl)cc1C(=O)O,x,x,x,x,n,n
CN(CC(=O)Nc1ccc(N2CCOCC2)cc1)C(=O)CCNC(=O)c1ccc(Br)cc1,n,x,x,n,n,n
SMILES,Pf growth 48h,Shiga toxin inh,CHX counter,Pf growth 96h,AMA1-RON2 inh,HCV inh
Cc1nc2cc(C(F)(F)F)ccc2n1C1CCN(Cc2nnnn2Cc2ccc3c(c2)OCO3)CC1,4.65µM,n,n,n,n,u
Cc1cc2ncc(-c3cccc(Cl)c3)cn2n1,n,75,48,n,n,n
O=C(O)c1ccc(CS(=O)(=O)c2ccc(Br)cc2)cc1,n,n,n,u,n,n
CCc1cccc(C)c1NC(=O)CN(C)Cc1ccccc1F,n,n,n,n,n,n
Cc1cn2c(=O)c(C(=O)N3CCN(c4ccccc4F)CC3)cnc2s1,n,x,x,n,n,n
CC(C)[C@H](NS(=O)(=O)c1ccc(Cl)cc1)C(=O)OCC(=O)NCCN1C(=O)CSC1=O,n,n,n,n,n,n
COc1ccc(OCC(=O)Nc2cc(S(=O)(=O)N3CCCC3)ccc2Cl)cc1,n,x,x,n,n,n
COc1ccc(/C(C)=N/NC(=O)c2ccc(N(C)C)cc2)cc1,u,n,n,0.59µM,n,n
Nc1nc(-c2ccc(Cl)cc2)nn1C(=O)c1cccs1,n,n,n,13.1µM,n,n
CC1CCCN(S(=O)(=O)c2cccc(C(=O)OCC(=O)N(C)Cc3c(F)cccc3Cl)c2)C1 (stereo unspecified),x,x,x,x,n[11.6 µM],n
C=CCn1c(=O)[nH]c2cc(C(=O)N3CC=C(c4ccccc4)CC3)ccc2c1=O,n,n,n,n,n,n
Nc1ncnc2c1ncn2[C@@H]1O[C@H](CNCc2ccccc2OCC(=O)N2CCCCC2)[C@@H](O)[C@H]1O,x,x,x,x,n,n
Clc1ccc(-c2noc(/C=C/c3ccccc3)n2)cc1,n,n,n,n,n,n
CC(=O)c1cccc([N+](=O)[O-])c1,n,x,x,n,n,u
COc1ccc(CC(=O)NCc2ccc3c(c2)OCO3)cc1,x,n,n,n,n,n
CCOC(=O)CSc1nc2cc(OC)ccc2cc1C#N,n,116,22,n,n,u
O=C(Nc1ccccc1N1CCN(C(=O)c2ccc(Cl)cc2)CC1)c1cccc(F)c1,u,n,n,n,n,n
CC(=O)c1ccc(NC(=O)C(C)Sc2nnc(C3CC3)n2C2CC2)cc1 (stereo unspecified),u,x,x,u,n,n
Cc1nn(-c2ccc(F)cc2)c(Cl)c1C(=O)NCC1CCCO1 (stereo unspecified),n,x,x,u,n,n
CC1=NN(c2ccccc2)C(=O)/C1=C/c1ccc[nH]1,n,78,21,n,13µM,u
COc1ccc(C(=O)N/N=C(/C)c2ccc(N3CCCCC3)cc2)cc1,n,74,30,n,n,n
Cc1cc(N2CCOCC2)n2nc(C)c(-c3ccccc3)c2n1,n,n,n,x,n,11.2µM
CCOC(=O)c1cc2c(=O)n3ccccc3nc2n(CC(C)C)c1=NC(=O)c1ccco1,10µM,n,n,x,n,u
COC(=O)c1cc(S(=O)(=O)C(C)C)c(S(C)=O)s1 (stereo unspecified),u,n,14,u,n,n
CC(C)Oc1ccc(C(=O)OCC(=O)c2ccc[nH]2)cc1,x,x,x,x,n[11.6 µM],n
CC1CCN(c2nc3ccc(C(=O)NCCCN4CCCCC4C)cc3s2)CC1 (stereo unspecified),n,34,29,n,n,u
OC1(c2ccc(Cl)cc2)CCN(Cc2cn[nH]c2-c2ccc(F)cc2)CC1,13.1µM,n,n,u,n,8.91µM
O=c1oc2cc(Oc3c([N+](=O)[O-])cc(C(F)(F)F)cc3[N+](=O)[O-])ccc2c2c1CCCC2,n,n,n,u,n,3.2µM
CCOC(=O)CCNC(=O)CCc1nnc(CCCc2ccccc2)o1,n,96,29,n,n,n
O=c1[nH]c(C(F)(F)F)nc2ccc3ccccc3c12,n,n,n,n,n,u

# Compound activity deposited in PubChem by National Center for Advancing Translational Sciences (NCATS).
